ABCB6 inh 2 – blocks the human ABCB6 transporter; K562-ABCB6 porphyrin accumulation, flow cytometry, 1 h; active compounds read low; fluorescence ratio to DMSO, % at 10 µM; Q9NP58; 0.19% of 360,000 active;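 active = fluorescence ratio to DMSO below 75%, the collection mean minus 3 SD; inconclusive = too few cells collected in the well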;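 also: signal is porphyrin accumulated inside mitochondria; lower ratio means ABCB6 inhibition with less porphyrin fluorescence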
Target sequence (Q9NP58 whole entry, looked up): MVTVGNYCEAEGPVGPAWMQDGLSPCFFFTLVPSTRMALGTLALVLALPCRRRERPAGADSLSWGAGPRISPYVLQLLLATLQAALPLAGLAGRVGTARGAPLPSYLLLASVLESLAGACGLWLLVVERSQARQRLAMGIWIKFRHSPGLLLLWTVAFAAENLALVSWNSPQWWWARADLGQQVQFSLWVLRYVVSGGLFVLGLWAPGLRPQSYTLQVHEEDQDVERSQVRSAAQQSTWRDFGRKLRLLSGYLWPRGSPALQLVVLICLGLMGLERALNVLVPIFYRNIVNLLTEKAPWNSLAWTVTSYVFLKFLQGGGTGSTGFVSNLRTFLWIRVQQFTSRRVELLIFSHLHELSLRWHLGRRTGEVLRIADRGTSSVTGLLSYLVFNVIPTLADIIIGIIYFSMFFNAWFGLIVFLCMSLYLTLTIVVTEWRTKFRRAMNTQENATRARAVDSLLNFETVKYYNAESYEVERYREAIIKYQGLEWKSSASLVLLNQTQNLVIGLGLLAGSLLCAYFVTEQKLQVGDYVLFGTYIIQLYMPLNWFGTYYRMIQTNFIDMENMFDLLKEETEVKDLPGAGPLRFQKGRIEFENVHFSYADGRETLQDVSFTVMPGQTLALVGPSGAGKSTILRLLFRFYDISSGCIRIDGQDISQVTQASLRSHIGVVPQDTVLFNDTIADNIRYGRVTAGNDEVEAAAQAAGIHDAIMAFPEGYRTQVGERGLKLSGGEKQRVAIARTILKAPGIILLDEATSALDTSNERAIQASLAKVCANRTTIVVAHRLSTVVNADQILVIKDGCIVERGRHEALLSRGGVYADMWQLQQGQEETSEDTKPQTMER
Myeloid diff MLP – myeloid differentiation induction; ER-HoxA9 myeloid progenitors, lysozyme-GFP differentiation, flow cytometry; 1% of 360,000 active; calls only at 10 µM;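 active = normalized GFP-positive differentiation at or above the plate's own cutoff, the solvent-only control mean plus 3 SD; inconclusive = no clear call, values can overlap the other calls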;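 also: cells exposed to compound for four days before flow analysis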
Granule exo inh – lytic granule exocytosis inhibition. 0.66% of 360,000 active. AID 651702. inhibition, % at 10 µM. TALL-104 LAMP-1 surface exposure, flow cytometry; cells stimulated with thapsigargin and PMA;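 active = inhibition above about 55%, limit read from the data; inconclusive = no clear call, values can overlap the other calls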
Granule exo CP1 – blocks lytic granule exocytosis | shares compounds with Granule exo inh | TALL-104 cells, LAMP-1 externalization, flow cytometry; stimulated with PMA plus thapsigargin | inhibition, % at 10 µM | 11% of 1,500 active; in the data active = inhibition above about 60%
A number is an active result; – = inactive; ? = inconclusive; · = not tested or not shown. In the library only some 1.8% were active in any assay of this set; here they are far more common.

SMILES	ABCB6 inh 2	Myeloid diff MLP	Granule exo inh	Granule exo CP1
Cc1ccc2cccc(NC(=O)c3ccc(Br)o3)c2n1	–	–	89.1	–
COC(=O)[C@@]1(C(C)C)N=C(c2cc(OC)c(OC)c(OC)c2)[C@]2(O1)C(=O)N(C)c1ccccc12	–	–	–	·
CCOC(=O)N1C/C(=C\c2ccccc2)C(=O)/C(=C/c2ccccc2)C1	–	·	–	·
CC(NCCCOc1cccc2ccccc12)c1ccccc1 (stereo unspecified)	–	–	61.0	–
CCOC(=O)c1cnc2ccc(OC)cc2c1Nc1ccc2c(c1)OCCO2	–	–	–	·
COCc1cc(C)nc2sc(C(=O)Nc3ccc(C(=O)OC)cc3)c(N)c12	–	–	85	–
O=C(C[n+]1ccc(C(=O)c2ccccc2)cc1)Nc1cccc([N+](=O)[O-])c1	–	–	–	·
C=C1CCC[C@]2(C)C[C@H]3OC(=O)C(CN4CC(C)OC(C)C4)[C@H]3C[C@@H]12 (stereo partly specified)	–	–	–	·
Cc1ccc(S(=O)(=O)N(C)C[C@@H]2Oc3ccc(NC(=O)CCC(F)(F)F)cc3CC(=O)N([C@@H](C)CO)C[C@@H]2C)cc1	–	–	–	·
Cc1cc(C(C)(C)C)cc(C)c1COC(=O)CN1C(=O)NC2(CCCC2)C1=O	–	–	–	·
CN1CCN(c2ccc(Nc3ccnc4cc(Cl)ccc34)cc2)CC1	–	–	66.9	–
CC1CC(C)(C)Nc2ccc(OC(=O)c3ccco3)cc21 (stereo unspecified)	–	?	82	–
Cc1ccc(OCc2ccc(C(=O)NN)o2)c([N+](=O)[O-])c1	–	–	–	·
CNc1ncnc2c1ncn2[C@H]1CN(Cc2ccncc2)C[C@@H](CO)O1	–	–	–	·
COCc1cc(C)nc2sc(C(=O)OC(C)C)c(N)c12	–	–	–	·
Cc1cccc(CCN(C(=O)c2csnn2)C(C(=O)NC2CCCC2)c2ccco2)c1 (stereo unspecified)	–	–	–	·
CSc1ccc2c(c1)C(N1CCN(C)CC1)Cc1ccc(F)cc1S2 (stereo unspecified)	–	–	69	–
Cc1ccc(S(=O)(=O)N2CCC(=O)N(C(COCc3ccccc3)Cc3ccccc3)CC2)cc1 (stereo unspecified)	–	–	90	–
CCOC(=O)C1(CCOc2ccccc2)CCN(Cc2ccc(O)cc2)CC1	–	–	56	–
O=C(O)C1=C[C@H](c2ccccc2)C[C@H](OCCCCO)O1	–	–	58	–
COC(=O)C1=C(C)N(Cc2ccco2)C(=O)/C1=C\c1ccc(N(C)C)cc1	–	–	–	·
CC(C)NC(=O)N(C)C[C@H]1Oc2c(NC(=O)Nc3ccc(C(F)(F)F)cc3)cccc2C(=O)N([C@H](C)CO)C[C@@H]1C	–	–	60	–
CCCCn1c(=N)n(CC(=O)c2ccc(Br)s2)c2ccccc21	–	–	82.5	95.8
COc1ccc(-c2cc([C@H]3[C@H]4C=CC[C@@H](C)[C@@H]4C(=O)N3Cc3ccccc3)ccc2F)cc1	–	–	57.3	–
CCCC1=C(C(=O)OCC)C(c2sccc2C)n2ncnc2N1 (stereo unspecified)	–	–	–	·
SMILES	ABCB6 inh 2	Myeloid diff MLP	Granule exo inh	Granule exo CP1
Cc1ccccc1S(=O)(=O)N1C[C@H]2[C@H]3C(=O)N(c4ccccc4)C(=O)[C@H]3CC(=O)[C@H]2[C@@H]1c1ccc(Cl)cc1	–	–	–	·
O=C(NCCCN1CCOCC1)c1ccc(Sc2ccccc2Cl)c([N+](=O)[O-])c1	–	–	–	·
NC(=O)CC(NC(=O)Cc1cccc2ccccc12)c1ccc(N2CCC(Cc3ccccc3)CC2)c([N+](=O)[O-])c1 (stereo unspecified)	–	–	59.6	–
CC(CC(=O)Nc1ncc([N+](=O)[O-])s1)c1ccccc1 (stereo unspecified)	–	–	58.6	–
COc1cccc(-c2cc(C(=O)O)no2)c1	–	–	–	·
C=CCN1C(=O)c2cccc3c(N4CCCCC4)ccc(c23)C1=O	–	–	–	·
COc1cccc(/C=N/NC(=O)CN(C)S(=O)(=O)c2ccccc2)c1OC	–	–	–	·
CCOC(=O)c1c(CSc2cccs2)n(C)c2cc(Br)c(O)c(CN(C)C)c12	–	–	90	–
Cc1ccc2nc3c(cc(C(=O)NCCc4ccccc4)c(=N)n3CCCN3CCOCC3)c(=O)n2c1	–	·	80.2	–
O=c1c2cc(F)ccc2sn1-c1ccccc1Cl	–	–	64	103
COc1ccccc1OCCNC(=O)Cc1ccc(Cl)c(Cl)c1	–	–	–	·
O=C(NCc1ccccn1)[C@@H]1CCCN1C(=O)[C@@H]1CCCN1C(=O)c1ccc(Cl)cc1	–	–	–	·
CCc1cc2c(CN(C)Cc3ccccc3F)cc(=O)oc2cc1O	–	–	59.0	–
CCO[C@@H]1OC(C(=O)N2CCN(Cc3ccc4c(c3)OCO4)CC2)=C[C@H](C2CCCCC2)[C@H]1CCCO	–	?	–	·
Cc1ccc(C)c2c1CCCC2=O	–	–	–	·
CC1(C(=O)NS(=O)(=O)c2ccc(Cl)cc2)CCN1C(=O)c1ccccc1CCc1ccccc1 (stereo unspecified)	–	–	–	·
C[C@H](CO)N1C[C@H](C)[C@@H](CN(C)Cc2ccc(C(=O)O)cc2)Oc2ccc(NS(C)(=O)=O)cc2C1=O	–	–	–	·
CCCS(=O)(=O)NC(=O)C1(C)CCN(C(=O)c2ccc(SC(F)(F)F)cc2)C1 (stereo unspecified)	–	–	–	·
C(=C\c1ccccc1)/CN1CCN(C(c2cccc3ccccc23)c2nnnn2-c2ccc3c(c2)OCCO3)CC1 (stereo unspecified)	–	–	–	·
COc1ccccc1NNC(=O)C(O)(c1ccccc1OC)c1ccccc1OC	–	–	–	·
O=C1C(=O)N(Cc2cccs2)c2ccccc21	–	·	62.2	–
O=C(Nc1nnc([C@@H]2C[C@H](O)[C@@H](CO)O2)s1)c1cccc(OC(F)(F)F)c1	–	–	–	·
c1cc2c(cc1C1CCCCC1)c1c3n2CCCNC3CCC1 (stereo unspecified)	–	?	77	–
COc1ccc([C@@H](NC(=O)OC(C)(C)C)C(=O)OC(C)(C)C)cc1	–	–	–	·
O=C(COc1ccc(F)cc1)Nc1nc(-c2cccnc2)cs1	–	–	–	·
SMILES	ABCB6 inh 2	Myeloid diff MLP	Granule exo inh	Granule exo CP1
COCC1CCCN(Cc2cn(Cc3ccccc3)nc2-c2cc3ccccc3o2)C1 (stereo unspecified)	–	–	70.4	–
c1cn2c(NC3CCCCC3)c(-c3ccc(SC4CCCCC4)cc3)nc2cn1	–	–	–	·
CN(C)c1ccc(N=Cc2nc(-c3ccccc3)oc2OC(=O)c2ccccc2)cc1	–	–	–	·
Cc1cccc(N=C2CCCC2C(=O)Nc2cccc(C)c2C)c1C (stereo unspecified)	–	–	–	·
COc1ccc([C@H]2CC(=O)C[C@@H](CCn3cc(-c4ccccn4)nn3)O2)cc1	–	–	–	·
COc1ccc(C(=O)C2CCCN(C(=O)/C=C/c3cnc[nH]3)C2)c(C)c1 (stereo unspecified)	–	–	–	·
Cc1ccc(-n2c(O)c(C=Nc3ccccc3-c3n[nH]c(=S)[nH]c3=O)c3ccccc3c2=O)c(C)c1	–	–	–	·
O=C(Cn1sc2ccccc2c1=O)NC12CC3CC(CC(C3)C1)C2	–	–	103.9	99.6
NC(=O)c1ccc(NC(=O)COC(=O)c2cc3ccccc3cc2O)cc1	–	–	–	·
NC(=O)c1ccc(NCCc2cccs2)cc1	–	–	–	·
COc1ccc(S(=O)(=O)N(C)C)cc1NC(=O)CCCSc1ccccc1	–	–	94.6	–
O=C1NC2(CCCCC2)C(=O)N1/N=C/c1ccccc1Br	–	–	–	·
O=C(O)CCC(=O)Nc1ccc(S(=O)(=O)c2ccc(NC(=O)CCC(=O)O)cc2)cc1	–	–	–	·
Cc1nn(C(C)(C)C)c(NC(=O)c2ccccc2)c1C#N	–	–	–	·
CC1CCCC(=NNC(=O)C2COc3ccccc3O2)C1 (stereo unspecified)	–	–	–	·
CCc1nc2ccc(C(=O)Nc3cc(-c4ccccc4)ccc3OC)cn2c1N(C)CCC(C)C	–	–	–	·

High-throughput results as filed in PubChem.
